This passage reports outcome and AC50 results from PubChem BioAssay (EPA / NIEHS).

SMILES strings stand for the structures. Some structures have more than one record in an assay (separate samples or runs), and their calls can disagree. The source made the active and inactive calls. How the source made its calls: active means hit-call score of the fitted dose curve at least 0.9, where 1 is the maximum; inactive means score below 0.9.

Read-out in this experiment: Macrophage colony-stimulating factor (MCSF), CSF1 (gene 1435)
The experiment in a line: BSK_LPS_MCSF: BioMAP Diversity Plus: LPS Assay for Macrophage colony-stimulating factor (MCSF) Biomarker Activity (AID 2283083). As to conditions: primary human HUVEC with PBMC; actives raise or lower the signal. The procedure: BSK_LPS is a cell-based, multiplexed-readout assay that uses umbilical vein endothelium and peripheral blood mononuclear cells, a human vascular primary cell co-culture, with measurements taken at 24 hours after chemical dosing in a 96-well plate.BSK_LPS_MCSF is an assay component measured in the BSK_LPS assay. It measures M-CSF antibody related to regulation of gene expression using ELISA technology.Data from the assay component BSK_LPS_MCSF was analyzed into 1 assay endpoint. This assay endpoint, BSK_LPS_MCSF, was analyzed with bidirectional fitting relative to DMSO as the negative control and baseline of activity. Using a type of binding reporter, gain or loss-of-signal activity can be used to understand changes in the signaling as they relate to the gene CSF1. Furthermore, this assay endpoint can be referred to as a primary readout, because this assay has produced multiple assay endpoints where this one serves a signaling function. To generalize the intended target to other relatable targets, this assay endpoint is annotated to the cytokine intended target family, where the subfamily is colony stimulating factor.
The levels of cell surface (or secreted, indicated by the prefix "s") biomarker endpoints were measured by ELISA. Overt cytotoxicity to cells in confluent adherent cultures (all systems other than the BT system) was assessed by measuring total protein levels using sulforhodamine B (SRB) staining in parallel cultures at the time of biomarker measurements, indicated as SRB endpoints. For proliferation assays for adherent cell types, individual cell types are cultured at sub-confluence and relative cell numbers quantified by SRB staining at time points optimized for each system (48 h: 3C and CASM3C systems; 72 h: BT and HDF3CGF systems; 96 h: SAg system). SRB was performed by staining cells with 0.1% SRB after fixation with 10% TCA and reading wells at 560 nm.Viability and proliferation of PBMC (T cells) was quantified by Alamar Blue reduction for the SAg and BT systems. For PBMC viability (referred to as PBMC Cytotoxicity within the assay endpoint names), cells were plated (75,000/well in a 96-well plate) and then chemical samples added for 1 h before addition of activators, SEB and TSST-1 (20 ng/mL final concentration each). Cells were incubated for 90 h. Then, Alamar Blue (20 uL/well) (Invitrogen, Cat DAL1100) was added for 6 h, and the plates were read with a fluorescence microplate reader at 546/580 nm (excitation/emission). For PBMC proliferation, cells were plated and activated as above but incubated for only 16 h prior to addition of Alamar Blue. Plates were read after 6 h.
In the case of `O=[N+]([O-])c1ccccc1`, the outcome was inactive.
Consider `CCCN(CCC)c1c([N+](=O)[O-])cc(C(C)C)cc1[N+](=O)[O-]`, for which the AC50 was 26.2 µM (active).
Regarding `CC(C)Nc1ccc(Nc2ccccc2)cc1`, the AC50 was 8.91 µM (active).
Turning to `OCC(F)(F)OC(F)(F)C(F)(F)OC(F)(F)C(F)(F)OC(F)(F)CO`, the result was inactive.
`Cc1ccc2c(c1N)C(=O)c1ccccc1C2=O`: the outcome was inactive.
With `c1ccc2c(c1)sc1ccccc12`, the result was inactive.
Regarding `CC(Cl)CN(C)C` (stereo not given), the outcome was inactive.
For `ClC1=C(Cl)C2(Cl)C3C(Cl)C(Cl)CC3C1(Cl)C2(Cl)Cl` (stereo not given), the AC50 is 27.9 µM (active).
For `Cc1c([N+](=O)[O-])cc2c(c1[N+](=O)[O-])C(C)(C)CC2(C)C`, the result was inactive.
With `CCCCCCCc1ccc(O)cc1`, the concentration at half-maximal activity (AC50) was 32 µM (active).
On to `Cc1ccc([N+](=O)[O-])cc1C`, for which the result was inactive.
Still for that read-out and setting: to `O=C(O)C(F)(F)OC(F)(F)C(F)(F)OC(F)(F)F` belongs “inactive”; to `Cc1cccc(N)c1`, “inactive”.
On the same count and under the same terms, to `O=C(O)C1C(C(=O)O)C2(Cl)C(Cl)=C(Cl)C1(Cl)C2(Cl)Cl` (stereo not given) belongs “inactive”; to `CN(C)C(=O)Cl`, “inactive”; to `c1nc[nH]n1`, “inactive”.
The same measure, in the same setting: to `COP(=O)(O)OC` belongs “inactive”.
For the compound `OCC(F)(F)OC(F)(F)C(F)(F)OC(F)(F)C(F)(F)OC(F)(F)F`, the outcome was inactive.
On the same count and under the same terms, for `COC(=O)C(F)(F)C(F)(F)OC(F)(C(F)(F)F)C(F)(F)OC(F)=C(F)F` (stereo not given) the value was “inactive”.
Take `CC(C)(C)c1ccccc1OP(=O)(Oc1ccccc1)Oc1ccccc1`: the AC50 was 20 µM (active).
Regarding `Nc1ccc(Cl)cc1`, the result was inactive.
`C=CC(=O)OCC(CC)(COC(=O)C=C)COC(=O)C=C`: the AC50 was 1.91 µM (active).
Regarding `CC(Cc1ccc(OCC(=O)O)cc1)NCC(O)c1csc(C(F)(F)F)n1` (stereo not given), the result was inactive.
Take `[N-]=[N+]=[N-]`: the result was inactive.
`CCOC(=O)c1ccccc1C(=O)OCC`: the result was inactive.
Take `N#Cc1c(-c2ccc(Cl)cc2)[nH]c(C(F)(F)F)c1Br`: the outcome was inactive.
Regarding `C=CC(=O)OCC(F)(F)C(F)F`, the outcome was inactive and the AC50 is 30 µM (active).
Consider `O=C(O)C(F)(OC(F)(F)C(F)(F)C(F)(F)F)C(F)(F)F` (stereo not given), for which the result was inactive.
As for `OCC(F)(F)OC(F)(F)C(F)(F)OC(F)(F)CO`, the result was inactive.
Regarding `CCOP(=S)(NC(C)C)Oc1ccccc1C(=O)OC(C)C` (stereo not given), the result was inactive.
The same measure, in the same setting: to `CSC(C)(C)C=NO` belongs “inactive”; to `Cc1ccc(N)cc1N`, “inactive”.
Consider `O=C(O)C(F)(F)OC(F)(F)C(F)(F)OC(F)(F)C(=O)O`, for which the outcome was inactive.
With `ClC(Cl)=C(c1ccc(Cl)cc1)c1ccccc1Cl`, the AC50 is 20 µM (active).
Still for that read-out and setting: for `CCCCC(CC)COP(=O)(Oc1ccccc1)Oc1ccccc1` (stereo not given) the value was 8.19 µM (active).
Turning to `O=S(=O)(F)C(F)(F)C(F)(F)C(F)(F)C(F)(F)C(F)(F)C(F)(F)C(F)(F)C(F)(F)F`, the result was inactive.
With `CCCCN(CCCC)N=O`, the outcome was inactive.
On the same count and under the same terms, to `CCOP(=S)(S)OCC` belongs “inactive”; to `c1ccc(OP(Oc2ccccc2)Oc2ccccc2)cc1`, “inactive”.
